Source: PubChem BioAssay (several laboratories)
HNF4A DNA FP = change in binding of human HNF4 alpha to DNA. HNF4a-FITC DNA binding, fluorescence polarization, 1 h. activity change, % at 10 µM. AID 1224865. hit rate 0.3% among 360,000. P41235; in the data active = activity change above about 30%, passing the limit was not always enough
Myeloid diff MLP = myeloid differentiation induction | ER-HoxA9 myeloid progenitors, lysozyme-GFP differentiation, flow cytometry | calls only at 10 µM | hit rate 1% among 360,000 | AID 624256;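 active = normalized GFP-positive differentiation at or above the plate's own cutoff, the solvent-only control mean plus 3 SD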;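 also: cells exposed to compound for four days before flow analysis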
TPT1 inhibitor = blocks Candida albicans tRNA 2'-phosphotransferase; recombinant caTPT1, FP RNA substrate dephosphorylation; inhibition, % at 5 µM; hit rate 0.81% among 300,000;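 active = inhibition above the mean of all tested compounds plus 3 SD, set per screening campaign, cut at about 24% in these data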;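 also: plate controls were DMSO alone for no effect and ferristatin control at 100 nM for full effect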
Rpn11 inh = inhibitors of human proteasome Rpn11; human 26S proteasome, Ub4-pepOG fluorescence polarization; 20S core pre-blocked with epoxomicin; inhibition, % at 20 µM; hit rate 0.59% among 360,000; AID 588493;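 active = inhibition at 20 µM, scaled to each plate's controls, above about 33%, limit read from the data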
Target sequence (O00487 whole entry, looked up): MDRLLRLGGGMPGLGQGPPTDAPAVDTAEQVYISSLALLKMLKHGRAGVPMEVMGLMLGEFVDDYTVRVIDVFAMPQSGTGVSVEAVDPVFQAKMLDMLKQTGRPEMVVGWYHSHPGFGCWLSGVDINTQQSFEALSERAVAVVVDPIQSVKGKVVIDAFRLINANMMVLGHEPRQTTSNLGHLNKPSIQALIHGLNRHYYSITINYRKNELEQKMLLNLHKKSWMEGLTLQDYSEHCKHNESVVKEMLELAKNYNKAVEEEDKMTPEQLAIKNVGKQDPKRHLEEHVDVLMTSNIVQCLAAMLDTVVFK
caTPT1 confirm = confirmation of Candida albicans TPT1 inhibitors; recombinant caTPT1, fluorescence polarization, RNase T1 coupled; shares compounds with TPT1 inhibitor; hit rate 74% among 2,400; inhibition, % at 5 µM;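 active = inhibition above the primary screen limit, the mean inhibition of all tested compounds plus 3 SD, cut at about 25% in these data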
RNase T1 counter = counter-screen for TPT1 inhibitors: inhibitors of Aspergillus oryzae RNase T1; inhibition, % at 5 µM; RNase T1 cleavage, fluorescence polarization, 1536-well; AID 2153; hit rate 83% among 2,400; shares compounds with TPT1 inhibitor;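 active = inhibition above the solvent-only control well mean plus 3 SD, limit set per screening run, cut at about 23% in these data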;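 also: plate controls were DMSO wells with enzyme for no effect and wells without RNase T1 for full effect; inhibitors block cleavage so intact labeled substrate keeps polarization high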
Target sequence (P00651 whole entry, looked up): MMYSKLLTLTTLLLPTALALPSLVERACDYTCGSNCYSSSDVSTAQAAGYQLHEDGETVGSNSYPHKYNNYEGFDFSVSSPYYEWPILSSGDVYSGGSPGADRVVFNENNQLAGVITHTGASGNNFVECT
Numbers without * were called inactive. Shown are actives, neighbours in structure and some others; about 2.1% of the full set was active somewhere.

Results for c1coc(CNc2c3c(nc4ccccc24)CCC3)c1 ?
HNF4A DNA FP: -13; Myeloid diff MLP: active; TPT1 inhibitor: 26*; Rpn11 inh: -35; caTPT1 confirm: 24*; RNase T1 counter: 35*

What do the screens show for `Cc1ccc(N=Nc2[nH]c3ccccc3c2O)cc1`?
HNF4A DNA FP: 7; Myeloid diff MLP: inactive; TPT1 inhibitor: 24*; Rpn11 inh: -25; caTPT1 confirm: -8; RNase T1 counter: 3

How did CCC(=O)Nc1c(C#N)c2nc3ccccc3nc2n1-c1ccccc1C do in these assays?
HNF4A DNA FP: 1; Myeloid diff MLP: inactive; TPT1 inhibitor: 2; Rpn11 inh: 9

How did Cc1nc2ccccc2c(=O)n1/N=C/c1c(O)ccc2ccccc12 do in these assays?
HNF4A DNA FP: 7; Myeloid diff MLP: inactive; TPT1 inhibitor: 39*; Rpn11 inh: -8; caTPT1 confirm: 5; RNase T1 counter: 8

How did Nc1ccc2nc(-c3ccc(-c4nc5ccc(N)cc5[nH]4)cc3)[nH]c2c1 do in these assays?
TPT1 inhibitor: 6

How did C=CCNC(=S)N1CCC2CC1c1c(Cl)cccc12 (configuration not stated) do in these assays?
HNF4A DNA FP: 1; Myeloid diff MLP: inactive; Rpn11 inh: -1

Results for CCC(C)NS(=O)(=O)c1cc2c3c(c1)CCC(=O)N3CCC2 (configuration not stated) ?
HNF4A DNA FP: 4; Myeloid diff MLP: inactive; TPT1 inhibitor: -3; Rpn11 inh: -2

Results for CN(C(=O)COC(=O)C1COc2ccccc2O1)c1c(N)n(Cc2ccccc2)c(=O)[nH]c1=O (configuration not stated) ?
HNF4A DNA FP: 1; Myeloid diff MLP: inactive; TPT1 inhibitor: -1; Rpn11 inh: -1

How did CCC(CC)C(=O)Nc1cc(Cl)ccc1C do in these assays?
TPT1 inhibitor: 0

Results for N#C/C(=C/c1cccs1)c1ccccn1 ?
HNF4A DNA FP: 0; Myeloid diff MLP: inactive; TPT1 inhibitor: 0; Rpn11 inh: 2

What do the screens show for `Cc1ccc(/C=C2\CCC3=C2OC(N)=C(C#N)C3c2ccc(C)cc2)cc1` (configuration not stated)?
HNF4A DNA FP: 60; Myeloid diff MLP: inactive; TPT1 inhibitor: 122*; caTPT1 confirm: 121*; RNase T1 counter: 112*

Results for CC(C)CNC(=O)COC(=O)c1ccccc1SCC(=O)NCC(C)C ?
HNF4A DNA FP: -1; Myeloid diff MLP: inactive; TPT1 inhibitor: -1; Rpn11 inh: 0

Results for CCOC(=O)C1=C(c2ccccc2)N=c2s/c(=C\c3ccc(O)cc3)c(=O)n2C1c1cccs1 (configuration not stated) ?
HNF4A DNA FP: 22; Myeloid diff MLP: inactive; TPT1 inhibitor: 31*; caTPT1 confirm: 53*; RNase T1 counter: 60*

Results for O=C(N/N=C/c1cc(Cl)cc(Cl)c1O)c1ccncc1 ?
HNF4A DNA FP: 4; Myeloid diff MLP: inconclusive; TPT1 inhibitor: 40*; caTPT1 confirm: 37*; RNase T1 counter: 49*

Results for C[C@@H]1CCCCO[C@@H](CN(C)C(=O)CCC(F)(F)F)[C@@H](C)CN([C@H](C)CO)C(=O)c2cc(N(C)C)ccc2O1 ?
HNF4A DNA FP: 4; Myeloid diff MLP: inactive; Rpn11 inh: -2

What do the screens show for `COc1ccc(CNC(=O)C(C)N2C(=O)COc3ccc(C)cc32)c(OC)c1` (configuration not stated)?
HNF4A DNA FP: 3; Myeloid diff MLP: inactive; TPT1 inhibitor: 1; Rpn11 inh: -21

Results for O=C1S/C(=C\c2ccc(N3CCOCC3)o2)C(=O)N1Cc1c(F)cccc1Cl ?
HNF4A DNA FP: 138; Myeloid diff MLP: inactive; TPT1 inhibitor: 148*; caTPT1 confirm: 190*; RNase T1 counter: 174*

Results for O=C(NCc1ccccc1)c1cc(S(=O)(=O)N2CCOCC2)ccc1F ?
HNF4A DNA FP: 17; Myeloid diff MLP: inactive; TPT1 inhibitor: 48*; Rpn11 inh: 28; caTPT1 confirm: 40*; RNase T1 counter: 52*

How did COC(=O)c1sc2cc([N+](=O)[O-])cc(SCC(C)C)c2c1N do in these assays?
HNF4A DNA FP: 29; Myeloid diff MLP: active; TPT1 inhibitor: 43*; caTPT1 confirm: 29*; RNase T1 counter: 41*

Results for N[C@@H](Cc1ccccc1)c1nnc(SC/C=C/c2ccccc2)o1 ?
HNF4A DNA FP: 1; Myeloid diff MLP: inactive; TPT1 inhibitor: 0; Rpn11 inh: 4
